Data reported in PubChem BioAssay (NCATS).
Records with an inconclusive call do not appear. Activity calls are given as the source filed them. Calls follow the shape of the dose curve; as a rule, active = well fitted curve in the direction sought with a large enough effect; inconclusive = small, poorly fitted or top-dose-only effect, or another doubt; inactive = no such curve, though single readings can be large; an effect the other way counts as inactive or inconclusive.

Experiments:
[1] = qHTS assay for measurement of the activity of small molecule inhibitors on Zika virus induced Caspase-3 activity in human iPSC derived neural progenitor cells (hNPCs) (AID 1224857); also: % of control where 0% means no effect; nearly all actives have a fitted effect of over 65% in size
Outline: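 hNPCs seeded 350 cells/well, cultured 16–20 h; compounds added 1 h before ZIKV (2 FFU/cell), 37 C 6 h. Caspase-Glo 3/7 luminescence after 30 min RT; % inhibition from induction scaled to uninfected (0%) and infected (100%) wells.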

[2] = qHTS assay for measurement of the activity of small molecule inhibitors on Zika virus induced Caspase-3 activity in human astrocytoma cells (AID 1224859);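 also: plate controls were ZIKV-infected untreated cells for no effect and uninfected cells for full effect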
Outline: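 Luminescence read-out (Caspase-Glo 3/7, 30 min RT) of caspase activity in SNB-19 cells infected 6 h with ZIKV, 2 FFU/cell, after 1 h compound pretreatment; % inhibition from induction normalised to uninfected (0%) and infected (100%) wells.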

[3] = qHTS assay to identify small molecule inhibitors of chordoma cells - UCH-1 (AID 1259355); also: % is scaled to controls: 0 for no effect and ±100 for the full control effect; nearly all actives have a fitted effect of over 55% in size
Outline: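 Seed 800 cells per well; incubate overnight at 37 C, 5% CO2. Add test compounds (15 concentrations), then the auranofin–topoisomerase-agent combination. Incubate 48hr, add CellTiter-Glo, wait 30min, read luminescence.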

[4] = qHTS assay to identify small molecule inhibitors of chordoma cells - UCH-2 (AID 1259356); also: series mostly up to about 46 µM; % is scaled to controls: 0 for no effect and ±100 for the full control effect
[5] = P-glycoprotein substrates identified in KB-8-5-11 adenocarcinoma cell line, qHTS therapeutic library screen (AID 1346987); also: nearly all actives have a fitted effect of over 65% in size
Outline: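 KB-8-5-11: colchicine-selected sub-line of KB-3-1 over-expressing P-gp; assay medium lacked colchicine. 72 h drug exposure at 37 degree C, CellTiter-Glo.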

[6] = NS1 protein of Zika virus - qHTS assay to identify small molecule inhibitors in human HEK 293 cells (AID 1347053);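 also: series mostly up to about 46 µM; plate controls were infected untreated cells for no effect and uninfected cells for full effect; nearly all actives have a fitted effect of over 55% in size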
Outline: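 Inhibition of NS1 expression was scored in HEK 293 cells given compound 1 h ahead of MR766 virus (MOI = 0.5). Following 24 h at 37 C, two anti-NS1 antibodies generated a TR-FRET signal, scaled between uninfected and infected controls.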

[7] = qHTS of pediatric cancer cell lines to identify multiple opportunities for drug repurposing: Primary screen for TC32 cells (AID 1347089); also: % is scaled to controls: 0 for no effect and ±100 for the full control effect; nearly all actives have a fitted effect of over 60% in size
Outline: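 Measured quantity: luminescence from CellTiter-Glo, reflecting metabolically active TC32 cells following 48 h of compound. Curves came straight from multi-point titrations, with 8 or 11 points in primary and 11 in confirmatory screening.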

Cn1c(=O)c2c(ncn2CC2OCCO2)n(C)c1=O
inactive: outcome [1] | outcome [2] | Potency [3] | outcome [4] | Potency [5] | Potency [6] | Potency [7]

O=c1[nH]c(=O)c2[nH]c(=O)[nH]c2[nH]1
inactive: activity change, negative = inhibition [1] -8.73% [at 9.06 µM] | activity change, negative = inhibition [2] -0.8% [at 9.06 µM] | Potency [3] | outcome [4] | Potency [5] | activity change, negative = inhibition [6] -8.7% [at 9.2 µM] | activity change, negative = cytotoxic [7] -9.56% [at 9.17 µM]

NCCNCCNCCNCCN
inactive: activity change, negative = inhibition [1] -1.07% [at 9.06 µM] | activity change, negative = inhibition [2] 14.1% [at 9.06 µM] | Potency [3] | outcome [4] | Potency [5] | activity change, negative = inhibition [6] -10.7% [at 9.2 µM] | activity change, negative = cytotoxic [7] 6.7% [at 9.17 µM]

Nc1ccc(S(=O)(=O)Nc2ccc(Cl)nn2)cc1
inactive: outcome [1] | outcome [2] | Potency [3] | outcome [4] | Potency [5] | Potency [6] | Potency [7]

CC1(C)[C@@H]2CC[C@@]1(C)C(=O)C2
inactive: outcome [1] | outcome [2] | Potency [3] | outcome [4] | Potency [5] | Potency [6] | Potency [7]

CC(=O)Oc1c(C)c(C)c2c(c1C)CC[C@@](C)(CCC[C@H](C)CCC[C@H](C)CCCC(C)C)O2
inactive: outcome [1] | outcome [2] | Potency [3] | outcome [4] | Potency [5] | Potency [6] | Potency [7]

Cc1ncc([N+](=O)[O-])n1CC(O)CCl (stereo not drawn)
inactive: outcome [1] | outcome [2] | Potency [3] | outcome [4] | Potency [5] | Potency [6] | Potency [7]

CC(=O)NC(Cc1ccccc1)C(=O)O (stereo not drawn)
inactive: outcome [1] | outcome [2] | Potency [3] | outcome [4] | Potency [5] | Potency [6] | Potency [7]

CCCCC(CC)COC(=O)c1ccccc1O (stereo not drawn)
inactive: outcome [1] | outcome [2] | Potency [3] | outcome [4] | Potency [5] | Potency [6] | Potency [7]

CN1[C@@H]2CC[C@H]1CC(OC(=O)C(O)c1ccccc1)C2 (stereo partly drawn)
inactive: outcome [1] | outcome [2] | Potency [3] | outcome [4] | Potency [5] | Potency [6] | Potency [7]

N[C@@H](CSCCCO)C(=O)O
inactive: outcome [1] | outcome [2] | Potency [3] | outcome [4] | Potency [5] | Potency [6] | Potency [7]

O=S(=O)(O)NC1CCCCC1
inactive: outcome [1] | outcome [2] | Potency [3] | outcome [4] | Potency [5] | Potency [6] | Potency [7]

CCC(=O)c1ccc(O)cc1
inactive: outcome [1] | outcome [2] | Potency [3] | outcome [4] | Potency [5] | Potency [6] | Potency [7]

O=c1cc(CO)occ1O
inactive: outcome [1] | outcome [2] | Potency [3] | outcome [4] | Potency [5] | Potency [6] | Potency [7]

CCN(CC)C(=O)Nc1ccc(OCC(O)CNC(C)(C)C)c(C(C)=O)c1 (stereo not drawn)
inactive: outcome [1] | outcome [2] | Potency [3] | outcome [4] | Potency [5] | Potency [6] | Potency [7]

Cc1cccc(Nc2cc(Cl)nc(SCC(=O)O)n2)c1C
inactive: outcome [1] | outcome [2] | Potency [3] | outcome [4] | Potency [5] | Potency [6] | Potency [7]

C[C@@H]1C[C@H]2[C@@H]3C[C@H](F)C4=CC(=O)C=C[C@]4(C)[C@@]3(F)[C@@H](O)C[C@]2(C)[C@@]1(O)C(=O)CO
inactive: outcome [1] | outcome [2] | Potency [3] | outcome [4] | Potency [5] | Potency [6] | Potency [7]

CCC(=O)Nc1ccc(O)cc1
inactive: outcome [1] | outcome [2] | Potency [3] | outcome [4] | Potency [5] | Potency [6] | Potency [7]

COc1ccc(S(=O)(=O)Nc2nnc(CC(C)C)s2)cc1
inactive: outcome [1] | outcome [2] | Potency [3] | outcome [4] | Potency [5] | Potency [6] | Potency [7]

CN(C)CCN(Cc1ccccc1)c1ccccn1
inactive: outcome [1] | outcome [2] | Potency [3] | outcome [4] | Potency [5] | Potency [6] | Potency [7]

CCOc1nc2cccc(C(=O)O)c2n1Cc1ccc(-c2ccccc2-c2nn[nH]n2)cc1
inactive: outcome [1] | outcome [2] | Potency [3] | outcome [4] | Potency [5] | Potency [6] | Potency [7]

CC(C)(O)c1ccccc1CC[C@@H](SCC1(CC(=O)O)CC1)c1cccc(/C=C/c2ccc3ccc(Cl)cc3n2)c1
inactive: outcome [1] | outcome [2] | Potency [3] | outcome [4] | Potency [5] | Potency [6] | Potency [7]

NCCNCCNCCN
inactive: outcome [1] | outcome [2] | Potency [3] | outcome [4] | Potency [5] | Potency [6] | Potency [7]

NS(=O)(=O)c1cc2c(cc1C(F)(F)F)NC(Cc1ccccc1)NS2(=O)=O (stereo not drawn)
inactive: outcome [1] | outcome [2] | Potency [3] | outcome [4] | Potency [5] | Potency [6] | Potency [7]

Cc1cc(CC(=O)O)n(C)c1C(=O)c1ccc(Cl)cc1
inactive: outcome [1] | outcome [2] | Potency [3] | outcome [4] | Potency [5] | Potency [6] | Potency [7]

CC(O)COc1ccccc1 (stereo not drawn)
inactive: outcome [1] | outcome [2] | Potency [3] | outcome [4] | Potency [5] | Potency [6] | Potency [7]

O=C(O)Cc1sc(-c2ccccc2)nc1-c1ccc(Cl)cc1
inactive: outcome [1] | outcome [2] | Potency [3] | outcome [4] | Potency [5] | Potency [6] | Potency [7]

O=C(O)[C@H](O)c1ccccc1
inactive: outcome [1] | outcome [2] | Potency [3] | outcome [4] | Potency [5] | Potency [6] | Potency [7]

CS(=O)(=O)c1ccc([C@@H](O)[C@@H](CF)NC(=O)C(Cl)Cl)cc1
inactive: outcome [1] | outcome [2] | Potency [3] | outcome [4] | Potency [5] | Potency [6] | Potency [7]
